Measured values taken from PubChem BioAssay (NCI).
The panel holds about 83,000 compounds, 20% with a hit somewhere; the sample as a whole holds those more often.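 Interpretation: 100, growth as untreated; towards 0, rising growth inhibition; 0, no net growth; 0 to -100, cell death. Compounds scoring below 10 were considered active.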 Activity calls are given as the source filed them.

test system: HCT-116 colon; assay: NCI-60 one-dose screen, 48 h (100 = growth as untreated, 0 = no growth, -100 = all killed); conditions: 10 µM unless noted
Experimental: Growth inhibition of the HCT-116 human tumor cell line is measured as a screen for anti-cancer activity. Cells are grown in 96 well plates and exposed to the test compound for 48 hours. Compounds are tested at a single concentration, which is 10^-5 M for most compounds. The reported endpoint is percent growth (GI% or GIPRCNT), where numbers from 0 - 100% represent growth inhibition, and numbers from -100% - 0 represent cell death. For example, a value of 40 represents 60% growth inhibition. A value of 0 means no net growth occurred over the course of the experiment. A value of -40 indicates 40% of cells at the beginning of the experiment died by the end of the experiment. A value of -100 means all cells are dead at the end of the experiment.
NCI-60 Human Tumor Cell Lines Screen was performed using the standard one-dose NCI protocol, which is described in more detail at https://dtp.cancer.gov/discovery_development/nci-60/default.htm.
Compounds with GIPRCNT values below 10 were considered active. Activity score was based on GIPRCNT using the following formula: […]
Score is 0 for GIPRCNT values of 100 or above, 50 for GIPRCNT values of 0, and 100 for GIPRCNT values of -100.

SMILES	growth
CCOC(=O)c1cc(C(=O)c2ccc(O)c(O)c2)n2ccc(-c3ccn4c(C(=O)c5ccc(O)c(O)c5)cc(C(=O)OCC)c4c3)cc12	98.2% (inactive)
CC(C)n1c(/C=C/[C@@H](O)C[C@@H](O)CC(=O)O)c(-c2ccc(F)cc2)c2ccccc21	22.1% (inactive)
Cc1cc(C)nc(SC2=C(Nc3cccc(Cl)c3)C(=O)N(Cc3ccccc3)C2=O)n1	43.5% [30 µM] (inactive)
O=C1/C(=C(/c2ccccc2)N2CCOCC2)Cc2ccccc21	-46.3% (active)
COC(=O)[C@]12CCC(C)(C)C[C@H]1[C@H]1C(=O)C[C@@H]3[C@@]4(C)c5c([nH]c6ccccc6c5=O)C(C)(C)[C@@H]4CC[C@@]3(C)[C@]1(C)CC2	33.8% (inactive)
CCN(CC)S(=O)(=O)c1ccc(OC)c(NC(=O)c2[nH]c(C)c3c2CCCCC3=O)c1	33.7% (inactive)
Brc1ccc(-c2csc(Nc3ccccn3)n2)cc1	81.3% (inactive)
COc1ccc(-c2n[nH]nc2-c2csc3ccccc23)cc1OC	22.4% (inactive)
C#CCOc1ccc2ncnc(Nc3cccc(CNC(=O)CCl)c3)c2c1	26% [8.25 µM] (inactive)
N#Cc1cnn(-c2nc3c(Cl)cccc3s2)c1N	61.7% (inactive)
COc1cc(C(=O)/C=C/c2cccnc2Nc2ccc(Cl)cc2)cc(OC)c1OC	-55.7% (active)
O=C1c2cccc3cccc(c23)C(=O)N1CCCCN1CCN(CCCCOc2ccc(-c3nc4ccc(N5CCOCC5)cc4[nH]3)cc2)CC1	69.1% (inactive)
COc1ccc(/C=C/c2nc3ccccc3nc2/C=C/c2ccc(OC)cc2)cc1	89% (inactive)
CC1(C)CC[C@]2(C(=O)Nc3ccccn3)CC[C@]3(C)C(=CC[C@@H]4[C@@]5(C)C/C(=C/c6cccnc6)C(=O)C(C)(C)[C@@H]5CC[C@]43C)[C@H]2C1	11.4% (inactive)
C#Cc1cccc(NC(=O)c2ccccc2NC(=O)CCl)c1	49.4% [8.25 µM] (inactive)
O=CNc1ccc2c(c1)Cc1cccc(NC=O)c1-2	95.2% (inactive)
CCN1CCN(c2nc(NCCNc3ccnc4cc(Cl)ccc34)c3ccccc3n2)CC1	1.44% (active)
COC(=O)[C@@H]1CCCN1C(=O)[C@@H]1CCCN1C(=O)[C@H](Cc1ccccc1)NC(=S)Nc1cc(C(F)(F)F)cc(C(F)(F)F)c1	69% (inactive)
COc1ccc2c(c1)CC/C(=C\c1cncc(Br)c1)C2=O	65.8% (inactive)
Cc1[nH]c(-c2cc(N)ccc2Cl)c2c1C(=O)CCCC2	29.4% (inactive)

SMILES	growth
CCC([N+](=O)[O-])S(=O)(=O)c1ccc(C)cc1 (stereo not given)	98.7% (inactive)
c1ccc(CCNc2ncnc3[nH]ncc23)cc1	98.3% (inactive)
Oc1cccc(-c2nc(N3CCOCC3)c3c4c(sc3n2)CCCC4)c1	66.5% (inactive)
Cc1c(/C=C/[N+](=O)[O-])ccc2c1[nH]c1ccccc12	-97.8% (active)
CCOC(=O)n1cc(-c2nonc2-c2cn(C)c3ncccc23)c2cc(F)ccc21	69.5% (inactive)
CC(=O)Nc1ccc(-n2c(O)c(/C=N/NC(=O)Cc3ccccc3Nc3c(Cl)cccc3Cl)sc2=S)cc1	95.3% (inactive)
Oc1ccc(N=Cc2ccccc2O)cc1	98.8% (inactive)
O=C1CC(=NCC(=O)n2c(-c3ccccc3)nc3ccccc32)NN1	94.6% (inactive)
CCOc1ccc(C(C)=O)cc1NC(=O)c1cccc(-c2nnn(CC)n2)c1	19.3% (inactive)
CC/C=C\C/C=C\C[C@H]1C/C=C2/C(=O)C=C[C@@H]2C/C=C\CCC(=O)O1	-48.7% (active)
FC(F)(F)c1ccc(-c2cn3nc(-c4c[nH]c5ccc(Br)cc45)sc3n2)cc1	93.1% (inactive)
O=C(COc1cccc(/C=C2\CSc3ccccc3C2=O)c1)Nc1nccs1	-21% (active)
COc1cc2c(cc1-c1c(C)noc1C)ncc1nc(C3CCC(F)(F)CC3)n([C@H](C)COC(F)F)c12	33% (inactive)
COc1ccc(N=Nc2nccs2)c(O)c1	22.3% (inactive)
CCC(=O)c1ccc(Cl)s1	101% (inactive)
NC1=C(Cl)C(=O)c2ccc(S(N)(=O)=O)cc2C1=O	-90.1% (active)
Fc1ccc(CNc2cccc3[nH]c(C(F)(F)F)nc23)cc1	95.8% (inactive)
Cn1cc(C(=O)c2nc(-c3c[nH]c4ccccc34)no2)c2ccccc21	47.1% (inactive)
CC(C)(O)c1cn(CCCCN2C(=O)C(=O)c3ccccc32)nn1	101% (inactive)
COc1cccc(-c2nn(C(C)(C)C)cc2-c2ccnc(NCCCNS(=O)(=O)c3ccc(C)cc3)c2)c1	96.7% (inactive)
